The values that follow come from PubChem BioAssay (Tox21).

Inconclusive results are not listed. Where a call stands in place of a potency, no number is given. The source made the active and inactive calls. Calls follow the shape of the dose curve; as a rule, active = well fitted activation curve with a large enough effect in the repeat runs; inconclusive = weak or mixed curves; inactive = no such curve, though single readings can be large or run the other way.
Potency is read from the fitted curve at half-maximal effect.

Sequence of Nuclear receptor subfamily 1 group I member 2 (Homo sapiens) (O75469 whole entry, looked up): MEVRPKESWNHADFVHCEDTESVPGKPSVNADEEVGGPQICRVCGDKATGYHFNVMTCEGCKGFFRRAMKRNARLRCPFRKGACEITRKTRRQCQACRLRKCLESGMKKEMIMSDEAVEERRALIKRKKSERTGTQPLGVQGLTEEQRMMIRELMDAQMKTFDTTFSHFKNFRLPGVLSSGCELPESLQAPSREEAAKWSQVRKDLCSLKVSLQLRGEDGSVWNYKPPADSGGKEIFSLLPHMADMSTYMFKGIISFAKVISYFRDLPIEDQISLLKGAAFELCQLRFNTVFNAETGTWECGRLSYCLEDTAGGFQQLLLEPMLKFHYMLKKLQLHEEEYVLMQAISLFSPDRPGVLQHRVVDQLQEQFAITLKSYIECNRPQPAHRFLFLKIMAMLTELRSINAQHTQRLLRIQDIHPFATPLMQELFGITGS

The target of the assay is Nuclear receptor subfamily 1 group I member 2 (Homo sapiens) (UniProt O75469). In words: Human pregnane X receptor (PXR) small molecule agonists, qHTS assay (AID 1346982). Also: nearly all actives have a fitted effect of over 35% in size. Particulars: PXR-Luc HepG2, CYP3A4 luciferase reporter, 24 h; series mostly up to 92.4 µM. The source says:
National Center for Advancing Translational Sciences [NCATS]
NIH Chemical Genomics Center [NCGC]
U.S. Environmental Protection Agency [EPA]
National Institutes of Environmental Health Sciences [NIEHS]
National Toxicology Program [NTP]
The human pregnane X receptor (hPXR) regulates the expression of several drug metabolizing enzymes and induction of these proteins is a major mechanism for developing drug resistance in cancer. One such key enzyme catalyzing the drug metabolism is cytochrome P450 3A4 (CYP3A4). Changes in CYP3A4 expression affect drug metabolism, thereby reducing the therapeutic efficacy and altering toxicological response to a drug and which finally causes adverse drug interaction. To screen Tox21 libraries for compounds that activate hPXR-mediated CYP3A4 gene expression, PXR-Luc HepG2 cells were used.
PXR-Luc HepG2 cells were dispensed at 2,000 per well in 5uL of assay medium containing 5% charcoal-stripped FBS into white solid bottom 1536-well plates (Corning Life Sciences, Corning, NY) using a Multidrop Combi (Thermo Scientific, Waltham, MA) dispenser. The assay plates were incubated at 37 C and 5% CO2 for 5hr, and then 23nL of compounds dissolved in DMSO and positive control were transferred using a Pintool station (Wako, San Diego, CA). The assay plates were incubated at 37C and 5% CO2 for 24hr. For luciferase read, 4uL of ONE-Glo reagent (Promega Corporation, Madison, WI) was added to each well of the assay plates using Flying Reagent Dispenser (FRD, Aurora Discovery, San Diego, CA) and incubated the assay plates at room temperature for 30min. The luminescence signal was quantified using a ViewLux plate reader (Perkin Elmer, Shelton, CT).
With `CCN(CC)C(=O)c1ccc(O)c(OC)c1`, the Potency result is “inactive”.

`NC(=O)c1ncn([C@@H]2O[C@H](CO)[C@@H](O)[C@H]2O)c1O`: the Potency result is “inactive”.

Take `CCC(C)(C)C1CCC(OC)CC1` (stereo not given): the Potency was 30.6 µM (active).

Turning to `CC(=O)c1ccc(C)cc1`, the Potency result was “inactive”.

In the case of `CC12CCC(CC1=O)C2(C)C` (stereo not given), the Potency entry is “inactive”.

With `CCCOc1ccccc1-c1nc2n[nH]nc2c(=O)[nH]1`, the Potency entry is “inactive”.

Turning to `Cc1ccc(N)cc1[N+](=O)[O-]`, the Potency was 10.9 µM (active).

For `CCCCCC[C@@H](CCC)C(=O)O`, the Potency entry was “inactive”.

As for `COc1cc(C(=O)N2CCOCC2)cc(OC)c1OC`, the Potency entry is “inactive”.

With `CC(C)c1ccc2oc3nc(N)c(C(=O)O)cc3c(=O)c2c1`, the Potency was 0.335 µM (active).

Regarding `COC(=O)[C@H]1[C@H]2C[C@@H]3c4[nH]c5cc(OC)ccc5c4CCN3C[C@H]2C[C@@H](OC(=O)COc2ccc(OC)cc2)[C@@H]1OC`, the Potency result is “inactive”.

Turning to `CCCCOCC(C)OCC(C)O` (stereo not given), the Potency was 27.9 µM (active).

Turning to `CC(C)(C)CC(C)(C)N`, the Potency result was “inactive”.

Take `OCCCCCCO`: the Potency result was “inactive”.

On to `COc1ccc2cc(C=O)ccc2c1`, for which the Potency result is “inactive”.

On to `CC(C)N1C(=O)c2ccccc2C1=O`, for which the Potency result was “inactive”.

Regarding `O=C(CCOCCOCCOCCOCCC(=O)Nc1c(I)cc(I)c(C(=O)O)c1I)Nc1c(I)cc(I)c(C(=O)O)c1I`, the Potency result is “inactive”.

Regarding `C=CCn1c(=O)n([C@@H]2O[C@H](CO)[C@@H](O)[C@H]2O)c2nc(N)[nH]c(=O)c21`, the Potency entry is “inactive”.

`C#CC(C)(O)CC(C)C` (stereo not given): the Potency entry was “inactive”.

As for `C=CC(=O)N1CCOCC1`, the Potency entry was “inactive”.

Take `C=CC(=O)OCCCCCC`: the Potency result is “inactive”.

Take `CCC(=O)Nc1cccc(N)c1`: the Potency entry is “inactive”.

For the molecule `c1ccc(CCCc2ccccn2)cc1`, the Potency was 34.4 µM (active).

As for `CC(C)CCOC(=O)CC(C)C`, the Potency entry is “inactive”.

Turning to `NCCN1CCNC1=O`, the Potency entry was “inactive”.

Take `CO[Si](OC)(OC)OC`: the Potency result is “inactive”.

As for `CSc1ccc(C=O)cc1`, the Potency result is “inactive”.

Consider `O=C1OC(=O)c2cc([N+](=O)[O-])ccc21`, for which the Potency entry was “inactive”.

For the molecule `CCO[Si](CCCN=C=O)(OCC)OCC`, the Potency entry was “inactive”.

As for `O=C(O)Cc1cc(I)c(Oc2cc(I)c(O)c(I)c2)c(I)c1`, the Potency is 37.8 µM (active).

In the case of `CCn1c(=O)c2c(nc(/C=C/c3ccc(OC)c(OC)c3)n2C)n(CC)c1=O`, the Potency was 26.6 µM (active).

In the case of `COc1ccc(NC(C)=O)cc1`, the Potency entry was “inactive”.

For the molecule `CC/C=C\CCCCO`, the Potency entry is “inactive”.

On to `CCCCCCCCCCCCCCCCCC(=O)OCCCCCCCCCCCCCC(C)C`, for which the Potency result is “inactive”.

Turning to `C=CCOCC(O)CS(=O)(=O)O` (stereo not given), the Potency result is “inactive”.

For `CC(C)=CCC/C(C)=C/C(=O)O`, the Potency result is “inactive”.

Take `CN(C)CCn1nnnc1SCC1=C(C(=O)O)N2C(=O)[C@@H](NC(=O)Cc3csc(N)n3)[C@H]2SC1`: the Potency result is “inactive”.

With `CC/C=C\C#N`, the Potency entry was “inactive”.

Regarding `[O-][N+](=Nc1ccccc1)c1ccccc1`, the Potency was 21.7 µM (active).

On to `C=C(C)[C@H]1CC=C(C)CC1`, for which the Potency was 61.1 µM (active).
